Experimental data as given in PubChem BioAssay (NCI).
“And” between values parts separate entries of the source, which are not always exact repeats. Identical values can stand only once. This is part of a sample that, as a whole, favours compounds with a hit. Of some 83,000 tested, about 20% had one in any assay.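 Single-dose data. Exposure time 48 hours. Values below 10 considered active.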 The source made the active and inactive calls.

Each compound was assayed on MDA-MB-468 breast (assay: NCI-60 one-dose screen, 48 h (100 = growth as untreated, 0 = no growth, -100 = all killed)). Conditions: 10 µM unless noted.

| SMILES | growth |
| --- | --- |
| Fc1ccc(Nc2ncnc3ccc(-c4cn[nH]c4)cc23)cc1Cl | -21.9% (active) |
| O=C(Nc1ccccc1-c1nc2ccccc2c(=O)[nH]1)c1cc2ccccc2[nH]1 | 86.9% (inactive) |
| CCCCCCCCCCNC(=O)CCl | 67.8% (inactive) |
| Nc1nc(Cl)cc(Cl)n1 | 99.4% (inactive) |
| OCCN1CCN(CCO)CC1 | 107% (inactive) and 103% (inactive) and 105% (inactive) |
| CC1=CC(C)(C)Nc2ccc(Cc3ccc4c(c3)C(C)=CC(C)(C)N4)cc21 | -12.4% (active) |
| COc1ccc(NCc2cn(-c3ccc(C(=O)O)cc3)nc2-c2ccc(C(=O)O)cc2)cc1C(F)(F)F | 98.6% (inactive) |
| COc1ccc(NC(=O)c2sc3nc(C)c(C(=O)/C=C/c4cccc(OC)c4)cc3c2N)cc1 | 27.9% (inactive) |
| COc1cccc(-c2nn(-c3ccccc3)cc2-c2ccnc(NCCCNS(=O)(=O)c3ccccc3)c2)c1 | 8.98% (active) |
| CCN1CCN(c2cc(C)nc(NCc3cc(Nc4ccnc5cc(Cl)ccc45)ccc3F)n2)CC1 | 47.4% (inactive) |
| CC(=O)c1ccc2c(ccc3ccccc32)c1 | 95.5% (inactive) |
| C=C(C)[C@@H]1CC[C@]2(c3ncc(C)o3)CC[C@]3(C)[C@H](CC[C@@H]4[C@@](C)(CCC#N)[C@H](C(=C)C)CC[C@]43C)[C@@H]12 | -63% [100 µM] (active) |
| C=C(C)[C@@H]1CC[C@]2(COC(C)=O)CC[C@]3(C)[C@H](CC[C@@H]4[C@@]5(C)CCCN(C(C)=O)C(C)(C)[C@@H]5CC[C@]43C)[C@@H]12 | -49.5% (active) |
| Cn1c2c(c3ccc(-c4ccn[nH]4)cc3c1=O)C(=O)c1ccccc1-2 | 46.2% (inactive) |
| CC(=O)Oc1cc(OC(C)=O)c2ccccc2c1OC(C)=O | 72.7% (inactive) |
| CN1CCN(c2ccc(NC(=O)c3cncnc3Nc3ccc(OCc4ccccn4)c(Cl)c3)cc2)CC1 | 38.1% (inactive) |
| COC(=O)N[C@H]1CCc2cc(OC)c(OC)c(OC)c2-c2ccc(SC)c(=O)cc21 | -32% (active) |
| CCCCCCN(CCCCCC)c1ccc(/C=C2/SC(=O)N(c3nc(N4CCCC4)nc(N4CCCC4)n3)C2=O)c(C)c1 | 59% (inactive) |
| CCCCCCCCCCCCNC(=O)N[C@H](C(=O)N[C@H]1/C=C/OCCNC(=O)/C=C/[C@H](C(C)C)NC1=O)C(C)C | 15.5% (inactive) |
| COc1ccccc1N1CCN(C(=O)c2ccc3nc(NC(=O)c4ccc(NCCc5ccccc5)c([N+](=O)[O-])c4)sc3c2)CC1 | 99.1% (inactive) |

| SMILES | growth |
| --- | --- |
| NC(=O)c1ccc2c(c1)OCO2 | 88.9% (inactive) |
| CN(C)C(=O)c1cc2cnc(Nc3ccc(-c4csc5c(=S)cc(N6CCOCC6)oc45)cc3)nc2n1C1CCCC1 | 1.46% (active) |
| COc1ccc(-c2nc(-c3ccccc3)c(-c3ccccc3)n2C2CC2)cc1OC1CCCCC1 | 58.8% (inactive) |
| CCN(CC)CCOc1ccc2c(c1)C(=O)c1cc(OCCN(CC)CC)ccc1-2 | 14.9% (inactive) and -13.8% (active) |
| O=C(NOCCO)c1cc(CN2OCCCC2=O)c(F)c(F)c1Nc1ccc(I)cc1F | 114% (inactive) |
| O=C1NC(=O)C2(CCCC2C(=O)O)N1 (stereo not given) | 107% (inactive) |
| Brc1ccc2[nH]cc(-c3cncn3CCc3ccccc3)c2c1 | 17.2% (inactive) |
| CC1(C)CC2(C)OC2C2(C1)N=NC(=Nc1ccccc1)O2 (stereo not given) | -15.6% (active) |
| Nc1nc(N)c2nc(-c3cccc(O)c3)c(-c3cccc(O)c3)nc2n1 | 10.4% (inactive) |
| CN1CCN(c2ccc3nc(-c4c(N)c5c(F)cccc5[nH]c4=O)[nH]c3c2)CC1 | 108% (inactive) and 102% (inactive) |
| CC(=O)CSc1ncnc2nc[nH]c12 | 40.6% (inactive) |
| NN1CCOC(c2ccccc2)C1 (stereo not given) | 113% (inactive) |
| Cc1cc2nc3ccc(N=Nc4ccc(N(C)C)cc4)cc3n(-c3ccccc3)c-2cc1=N | -89.4% (active) |
| CC[N+](CC)(CCCC(C)[N+]1(Cc2ccccc2)C(C)=CC=C1C)Cc1ccccc1 (stereo not given) | -12.8% (active) |
| CCCCNc1nc(NC(C)(C)C)nc(NC(C)(C)C)n1 | 78.5% (inactive) |
| CC(=O)c1ccc2c(c1)CCc1ccccc1-2 | 94.9% (inactive) |
| COc1ccc(Nc2cc(Cl)ccc2C(=O)O)cn1 | 95.8% (inactive) |
| COc1cccc(/C=N/NC(=O)c2ccccc2N2CCCC2)c1O | 0.775% (active) |
| COC(=O)C(O)c1ccccc1 (stereo not given) | 112% (inactive) |
| CC(=O)OC[C@]12CC[C@@H](c3cn(Cc4ccc(Cn5cc([C@@H]6CC[C@]7(COC(C)=O)CC[C@]8(C)[C@H](CC[C@@H]9[C@@]%10(C)CC[C@H](OC(C)=O)C(C)(C)[C@@H]%10CC[C@]98C)[C@@H]67)nn5)cc4)nn3)[C@@H]1[C@H]1CC[C@@H]3[C@@]4(C)CC[C@H](OC(C)=O)C(C)(C)[C@@H]4CC[C@@]3(C)[C@]1(C)CC2 | 102% (inactive) |
